# FUS suppressor: qHTS for Suppressors of FUS Proteinopathy: Primary screen using FUS-linked yeast assay; AID 1347120, 2019; hit rate 0.24% among 390,000; Potency, µM (series often up to 76.6 µM), usual class: activators; S. cerevisiae FUS-expressing, growth rescue, OD600, 24 h;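 also: plate controls were DMSO vehicle for no effect and reference control for full effect; nearly all actives have a fitted effect of over 55% in size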
#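 Absorbance at 600 nm, taken 24hr after compound addition, measured rescue of FUS-yeast growth at 30C. Induction used 2% galactose with seeding at OD 0.005. Controls: CP55940 from 92uM final, DMSO only.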
# TSG101-PTAP inh: qHTS Assay for Iinhibitors of HIV-1 Budding by Blocking the Interaction of PTAP/TSG101; Potency, µM (series often up to 115 µM), for inactives: at the top dose activity change, negative = inhibition, hits mostly inhibitors; 340,000 tested, under 10 active; Fluorescence polarization, FITC-PTAP peptide / Tsg101 binding; active = well fitted inhibition curve with a large enough effect in the main read-out, with a control signal flat, not every such curve was filed as active; inconclusive = small, poorly fitted or top-dose-only effect, or effect the other way, or a change in a side signal; inactive = no such curve, though single readings can be large or run the other way; also: % of control where 0% means no effect
# Target sequence (Q99816 whole entry, looked up): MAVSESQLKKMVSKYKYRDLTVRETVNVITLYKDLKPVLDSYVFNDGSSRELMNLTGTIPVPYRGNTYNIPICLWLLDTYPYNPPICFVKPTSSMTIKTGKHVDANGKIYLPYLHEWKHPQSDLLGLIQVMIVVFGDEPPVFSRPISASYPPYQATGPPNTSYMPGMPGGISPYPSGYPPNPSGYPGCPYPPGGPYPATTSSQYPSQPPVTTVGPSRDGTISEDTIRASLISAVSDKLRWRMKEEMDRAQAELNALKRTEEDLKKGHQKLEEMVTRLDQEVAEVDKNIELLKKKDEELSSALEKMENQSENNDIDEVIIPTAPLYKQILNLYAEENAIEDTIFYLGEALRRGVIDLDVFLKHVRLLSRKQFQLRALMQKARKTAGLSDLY
#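 Fluorescence polarization binding of Tsg101 binding domain (10 uM final) to FITC-labeled PTAP peptide (50 nM final) in HEPES pH 7.5 buffer with NaCl, Tween 20, EDTA, TCEP. Compounds added before peptide; binding 20 min at RT.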
# Abeta yeast res: qHTS for compounds that reverse cellular toxicity of Amyloid beta (A-beta) peptide in yeast: Primary Screen; yeast expressing A-beta42, growth rescue, OD600, 48 h; response scale: 0% DMSO, 100% iron-clioquinol control; Potency, µM (doses to about 46.1 µM), hits mostly activators; hit rate 0.063% among 410,000; AID 1347071, 2019; also: nearly all actives have a fitted effect of over 55% in size
#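 Growth rescue measured by 600 nm absorbance after 48 h yeast culture at 30 C with compound. Values normalized between DMSO and an equimolar ferric chloride plus clioquinol control.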
# aSyn yeast inh: qHTS of alpha-syn Inhibitors. AID 652106, 2013. hit rate 0.14% among 370,000. Yeast expressing alpha-synuclein, growth rescue, BacTiter-Glo, 24 h. Potency, µM (titrated, usually from 46.1 µM), for the others: at the top dose growth rescue (activation), usual class: activators; also: % of control where 0% means no effect; nearly all actives have a fitted effect of over 65% in size
#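 Galactose-induced alpha-syn yeast (OD600=0.02, raffinose-pregrown) + pinned cpd, 24 hr, 30 deg C; growth by BacTiter-Glo luminescence. Growth restoration scores as activation.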
# TDP-43 yeast inh: qHTS of TDP-43 Inhibitors; TDP-43 expressing yeast growth rescue, BacTiter-Glo, 24 h; Potency, µM (titrated, usually from 46.1 µM), inactives show at the top dose growth rescue (activation), actives largely listed as activators; hit rate 1.8% among 410,000; AID 652104, 2013; also: % of control where 0% means no effect; nearly all actives have a fitted effect of over 50% in size
#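 Growth rescue of TDP-43-toxic yeast measured as ATP luminescence (BacTiter-Glo). Cells grown to mid-log in raffinose, induced in galactose at OD600=0.02, exposed to compound 24 hr at 30 deg C.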
# An asterisk follows results filed as active; i = inactive; ? = inconclusive; . = no result given; [ ] = remark or other dose. Rows were chosen to be rich in hits. Some 2.1% of all compounds tested hit in one or more screens of this group. Unless noted, calls follow the shape of the dose curve; as a rule, active = well fitted curve in the direction sought with a large enough effect; inconclusive = small, poorly fitted or top-dose-only effect, or another doubt; inactive = no such curve, though single readings can be large; an effect the other way counts as inactive or inconclusive. Potency is read from the fitted curve at half-maximal effect.
SMILES,FUS suppressor,TSG101-PTAP inh,Abeta yeast res,aSyn yeast inh,TDP-43 yeast inh
CCCn1ccc2c(OCC(=O)Nc3ccc(F)cc3F)cccc2c1=O,i,.,i,.,22µM*
Cc1ccc(C2=CC(=O)C[C@H](c3ccc(F)cc3)C2)cc1,i,-3%,i,14%,16µM*
Cc1nc2cc(-c3ccc(Cl)cc3)nn2c(C)c1CCC(=O)NC(C)c1ccc2c(c1)OCCO2 (centres undefined),i,-2%,i,12%,28µM*
COc1ccccc1OCC(=O)N1CCN(C(=O)COc2ccccc2OC)CC1,i,0%,i,2%,-4%
COc1ccc(N2C(=O)CC(SCc3ccc(Cl)cc3)C2=O)cc1 (centres undefined),i,-1%,i,12%,22µM*
Cc1cc(NC(=O)Cc2ccccc2)cc(-c2nc3ccccc3o2)c1O,i,.,i,-3%,19%
CCOC(=S)SCC(=O)Nc1nc(C)c(C)s1,i,-2%,?,-1%,22µM*
CCn1c(-c2cccc(Br)c2)n[nH]c1=S,i,-2%,i,0%,20µM*
O=C(c1ccc(-c2ccc([N+](=O)[O-])cc2)o1)N1CCCC(C(F)(F)F)C1 (centres undefined),?,-1%,i,-9%,35µM*
c1ccc(-c2csc(Nc3ccc4c(c3)OCO4)n2)cc1,i,.,i,-1%,14µM*
COc1cccc(-c2nnc(SCc3cccnc3)o2)c1,i,-7%,i,21%,13µM*
O=C(c1ccc(Cl)cc1)c1ccc(CN2C(=O)c3ccccc3C2=O)o1,i,-4%,i,10%,14µM*
O=C(Nc1ccc2c(c1)OCO2)NC1CCN(S(=O)(=O)c2ccc(F)cc2)CC1,i,.,.,.,.
Cc1ccc(S(=O)(=O)N2CCN(Cc3cccc(F)c3)CC2)cc1,i,-8%,i,10%,-13%
C/C(=N\Nc1ccc(F)cc1F)c1ccccc1O,i,-1%,i,2%,13µM*
COc1ccc(CNC(=O)C2(c3cccs3)CCOCC2)cc1,i,.,i,.,9%
O=C(O)Cn1c(-c2cccs2)cc2cc(Cl)ccc21,i,.,i,.,18µM*
COc1ccc(OC)c(-c2nnc(-c3ccc(C)o3)o2)c1,i,-5%,i,2%,13µM*
COc1cccc(NC(=O)c2csc3c2CCCCC3)c1,i,.,i,.,13µM*
S=c1nc[nH]c2n[nH]nc12,.,.,.,0%,.
O=C(Nc1ccncc1)c1cnn2c1NC(=C1CC1)C=C2C(F)F,.,.,.,9%,.
COc1ccc(-c2csc(Nc3cc(C)ccn3)n2)cc1OC,i,-1%,i,-25%,14µM*
CCCOc1cccc(C(=O)N(Cc2sccc2C)C2CCS(=O)(=O)C2)c1 (centres undefined),i,.,i,.,4%
COc1cccc(C(C)(O)c2nc(-c3ccccc3C)cs2)c1 (centres undefined),i,.,i,2%,15%
COc1cc2cc(C(=O)N3CCc4ccccc4C3)[nH]c2cc1OC,i,-5%,i,7%,5%
SMILES,FUS suppressor,TSG101-PTAP inh,Abeta yeast res,aSyn yeast inh,TDP-43 yeast inh
Nc1ccc2c(c1Br)Cc1ccccc1-2,i,-2%,i,-11%,35µM*
O=C(CSc1ccc(-c2ccccn2)nn1)Nc1ccc(F)c(F)c1,i,-1%,i,2%,13µM*
CCCN(C)C1CN(Cc2cn(Cc3ccc(F)cc3)nn2)S(=O)(=O)C1 (centres undefined),i,.,i,-7%,0%
O=C1C=C(c2ccccc2)C[C@@H](c2ccc3c(c2)OCO3)C1,i,-5%,i,1%,20µM*
O=C(NCCSc1c[nH]c2ccccc12)c1ccc(Br)o1,i,-5%,i,10%,18µM*
CC(C)(C)C(=O)N(Cc1ccc(Cl)cc1)c1cnccn1,i,-3%,i,1%,23%
O=C(c1cc(COc2cccc(C(F)(F)F)c2)on1)N1CCCC1,i,.,i,0%,?

# Bioassay records (PubChem BioAssay)
